From PubChem BioAssay
Pol kappa inh-1: qHTS for Inhibitors of Polymerase Kappa | Potency, µM (highest dose often 107 µM), for the others: top-dose activity, negative = inhibition, usual class: inhibitors | purified Pol kappa, fluorescent DNA synthesis assay, 10 min | 400,000 compounds, 0.53% hits; further: on the % scale 0 is the no-effect control and ±100 the full control effect
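Activity was followed as the change in fluorescence between reads at 0 and 10 min after starting the reaction with 50 nM substrate. Beforehand, 10 nM polymerase had been preincubated with compound for 15 min at room temperature.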
POLI inh: qHTS for Inhibitors of Polymerase Iota; Potency, µM (titrated, usually from 115 µM), for inactives: at the top dose activity, negative = inhibition, usual class: inhibitors; Pol iota fluorescent replication assay, 10 min; 390,000 compounds, 1% hits; DNA polymerase iota (Homo sapiens), Q9UNA4
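Pol iota at 10 nM preincubated 15 min with compounds at room temperature; reaction started with fluorescent substrate, 50 nM final. Fluorescence read kinetically at 0 and 10 min; buffer-only wells as negative control.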
Pol beta inh: qHTS Assay for Inhibitors of DNA Polymerase Beta; P06746; Pol beta primer extension/strand displacement, fluorescence kinetic; Potency, µM (highest dose often 114 µM), inactives show top-dose activity change, negative = inhibition, actives largely listed as inhibitors; 340,000 compounds, 1.3% hits; further: on the % scale 0 is the no-effect control and ±100 the full control effect
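Human Pol beta at 10 nM; strand-displacement substrate 50 nM final. Compound exposure 15 min at room temperature before start, reaction 10 min at room temperature.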
FEN1 inhibitor: qHTS Assay for the Inhibitors of Human Flap endonuclease 1 (FEN1) | Recombinant FEN1 flap cleavage, fluorescence, 15 min | Potency, µM (titrated, usually from 114 µM), inactives show at the highest dose activity change, negative = inhibition, actives largely listed as inhibitors | 390,000 compounds, 0.35% hits; further: on the % scale 0 is the no-effect control and ±100 the full control effect; nearly all actives have a fitted effect of over 65% in size
Target sequence (P39748 whole entry, looked up): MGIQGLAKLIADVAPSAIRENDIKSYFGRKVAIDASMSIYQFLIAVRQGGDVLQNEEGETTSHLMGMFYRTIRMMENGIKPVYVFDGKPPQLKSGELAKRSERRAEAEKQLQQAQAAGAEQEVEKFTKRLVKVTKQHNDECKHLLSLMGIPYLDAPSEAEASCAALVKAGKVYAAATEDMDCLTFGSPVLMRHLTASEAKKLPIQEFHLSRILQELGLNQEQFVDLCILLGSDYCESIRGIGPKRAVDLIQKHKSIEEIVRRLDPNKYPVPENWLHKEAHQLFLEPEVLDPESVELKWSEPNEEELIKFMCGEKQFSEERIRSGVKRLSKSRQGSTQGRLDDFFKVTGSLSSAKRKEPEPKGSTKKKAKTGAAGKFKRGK
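Read-out was taken twice, immediately and after 15 min, following addition of 50 nM substrate to 10 nM FEN1 that had sat with test compound for 15 min at room temperature. Curves came from a four-parameter Hill model.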
Pol eta inh-1: qHTS for Inhibitors of Polymerase Eta | DNA polymerase eta (Homo sapiens), Q9Y253 | AID 588591, 2011 | 390,000 compounds, 1.2% hits | recombinant Pol eta, fluorescent DNA replication assay | Potency, µM (doses to about 114 µM), for inactives: at the top dose activity change, negative = inhibition, actives largely listed as inhibitors; further: on the % scale 0 is the no-effect control and ±100 the full control effect
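Fluorescent replication assay: 50 nM final substrate added after a 15 min room-temperature compound preincubation with 10 nM enzyme. Signal taken at 0 min and again at 10 min.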
TDP1 block: qHTS Assay for Inhibitors of Tyrosyl-DNA Phosphodiesterase (TDP1). 350,000 compounds, 0.28% hits. AID 485290, 2010. Tyrosyl-DNA phosphodiesterase 1 (Homo sapiens), Q9NUW8. Potency, µM (titrated, usually from 130 µM), for inactives: at the top dose activity change, negative = inhibition, most hits filed as inhibitors. recombinant TDP1, AlphaScreen DNA substrate cleavage; further: on the % scale 0 is the no-effect control and ±100 the full control effect; nearly all actives have a fitted effect of over 40% in size
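Enzyme-compound mixtures sat 15 min at room temperature, followed by a 5 min reaction with 15 nM final substrate and 10 min with AlphaScreen beads. Recombinant human Tdp1 was used at 1 nM final.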
Pol kappa inh-2: qHTS for Inhibitors of Polymerase Kappa: Confirmatory Assay for Cherry-picked Compounds; shares compounds with Pol eta inh-1; purified Pol-kappa, fluorescent strand-displacement substrate; Potency, µM, hits mostly inhibitors; 920 compounds, 76% hits
Pol eta inh-2: qHTS for Inhibitors of Polymerase Eta: Confirmatory Assay for Cherry-picked Compounds; Potency, µM, usual class: inhibitors; shares compounds with Pol eta inh-1; Pol eta primer extension, TAMRA/BHQ fluorescence, 10 min; AID 720502, 2013; 2,600 compounds, 64% hits
Numbers without * were called inactive; [ ] = remark or other dose. In the library only some 2.4% were active in any assay of this set; here they are far more common. The call rests on the fitted dose curve; in most records, active means well fitted curve in the direction sought with a large enough effect; inconclusive means small, poorly fitted or top-dose-only effect, or another doubt; inactive means no such curve, though single readings can be large; an effect the other way counts as inactive or inconclusive. Potency means the concentration at half of the fitted maximal effect.

Screening CCc1nn2c(=O)cc(COC(=O)c3ccccc3NC(=O)COc3ccc(C)c(C)c3)nc2s1 returned Pol kappa inh-1 -5.2%[60.1 µM], POLI inh -0.1%, Pol beta inh 0.1%, FEN1 inhibitor 4.9%, Pol eta inh-1 7.1% and TDP1 block -8.8%.
Screening CCOc1ccc(CNC(=O)c2cccn2-c2nnc(N3CCCCC3)s2)cc1OC returned Pol kappa inh-1 -7.0%, POLI inh 19.9%, Pol beta inh inconclusive, FEN1 inhibitor 11.9%, Pol eta inh-1 -2.4% and TDP1 block 2.6%.
Screening O=C(CCCn1c(=O)c2cccn2c2ccccc21)NCCc1ccc(Cl)cc1 returned Pol kappa inh-1 -11.0%, POLI inh 44.2%, Pol beta inh -11.7%, FEN1 inhibitor -0.6%, Pol eta inh-1 -20.1% and TDP1 block 9.1%.
`O=C(O)CCN1C(=O)/C(=C\c2cccc(OCc3ccccc3)c2)SC1=S` gave Pol kappa inh-1 -18.8%, POLI inh 28.2%, Pol beta inh -1.6%, FEN1 inhibitor -5.9%, Pol eta inh-1 -6.4% and TDP1 block 2.3%.
For COc1ccccc1-c1noc(-c2ccc(N3CCN(C)CC3)c([N+](=O)[O-])c2)n1 the results were Pol kappa inh-1 -3.1%, POLI inh -5.0%, Pol beta inh -0.9%, FEN1 inhibitor 10.4%, Pol eta inh-1 -16.0% and TDP1 block 5.7%.
`CCCNC(=O)C(=O)NCC(c1ccc2c(c1)OCO2)N1CCOCC1` (stereo not given) gave Pol kappa inh-1 2.8%[60.1 µM], POLI inh 4.0%, Pol beta inh 6.1%, FEN1 inhibitor -2.1%, Pol eta inh-1 0.2% and TDP1 block 4.7%.
For CCOC(=O)C1=C(COC(=O)COc2ccccc2C=O)NC(=O)NC1C (stereo not given) the results were Pol kappa inh-1 inconclusive, POLI inh inconclusive, FEN1 inhibitor -8.7%, Pol eta inh-1 12.6µM*, TDP1 block -4.2% and Pol eta inh-2 75.7*.
Screening CC(C)OC(=O)/C(C#N)=C/c1ccc(-c2ccc(Cl)c(Cl)c2)o1 returned Pol kappa inh-1 -2.6%, POLI inh -25.7%, Pol beta inh 10.9%, FEN1 inhibitor -2.6%, Pol eta inh-1 0.1% and TDP1 block 3.8%[2.28 µM].
`CC[C@]12C(=O)N(C)C[C@H]([C@@H]3C(=O)N(Cc4ccccc4)C(=O)[C@@H]31)N2C(=O)c1ccccc1` gave Pol kappa inh-1 -0.8%, POLI inh -4.2%, FEN1 inhibitor 11.9% and Pol eta inh-1 -2.5%.
`CC(C)Cc1csc(=S)[nH]1` gave Pol kappa inh-1 -1.6%, POLI inh 38.7%, FEN1 inhibitor -3.3% and Pol eta inh-1 -2.9%.
`Cc1ccc(C(=O)OCC(=O)c2ccc(CC(=O)N3CCOCC3)s2)cc1C` gave Pol kappa inh-1 79.4µM*, POLI inh 22.4µM*, FEN1 inhibitor -4.8%, Pol eta inh-1 12.6µM*, TDP1 block -17.3% and Pol eta inh-2 inconclusive.
For CC(C)(C)c1ccc2c(c1)OC(C(=O)N/N=C\c1ccc(-c3cccc(C(=O)O)c3)o1)CO2 (stereo not given) the results were Pol kappa inh-1 inconclusive, POLI inh inconclusive, Pol beta inh -36.6%, FEN1 inhibitor inconclusive, Pol eta inh-1 11.2µM* and Pol eta inh-2 16.9*.
For COc1cc(/C=C2/C(=O)NN(c3ccccc3)C2=O)cc(Br)c1O the results were Pol kappa inh-1 -25.4%, POLI inh -28.5%, Pol beta inh 4.4%, FEN1 inhibitor -22.3% and Pol eta inh-1 -4.0%.
CCOC(=O)c1ccccc1NC(=O)Cn1c(=O)n(Cc2ccc(C(=O)NCc3ccc4c(c3)OCO4)cc2)c(=O)c2ccccc21 was read as Pol kappa inh-1 -3.3%, POLI inh 0.3%, Pol beta inh -20.7%, FEN1 inhibitor -5.9%, Pol eta inh-1 -8.6% and TDP1 block 3.6%.
O=C1CC(c2cccc(Cl)c2Cl)c2cc3c(cc2N1)OCCO3 (stereo not given) was read as Pol kappa inh-1 10.7%, POLI inh inconclusive, Pol beta inh 7.5%, FEN1 inhibitor 7.8%, Pol eta inh-1 -12.5% and TDP1 block -2.7%.
`COc1ccc(-c2coc3cc(O)ccc3c2=O)c(OC)c1O` gave Pol kappa inh-1 -1.2%[60.1 µM] and TDP1 block 13.6%[56.1 µM].
`Cc1nnc(SCC2=C(C(=O)O)N3C(=O)C(NC(=O)c4cccc(F)c4F)C3SC2)s1` (stereo not given) gave Pol kappa inh-1 inconclusive, POLI inh 15.8µM*, Pol beta inh 1.9%, FEN1 inhibitor -10.1%, Pol eta inh-1 31.6µM* and Pol eta inh-2 26.9*.
CCC(=O)N1CCc2cc(Br)cc(S(=O)(=O)CCC(=O)N(C)c3cccc(C)c3)c21 was read as Pol kappa inh-1 -29.6%, POLI inh 6.6%, Pol beta inh 44.7µM*, FEN1 inhibitor -1.9%, Pol eta inh-1 35.5µM*, TDP1 block inconclusive and Pol eta inh-2 84.9*.
`O=C(Nc1sc2c(c1C(=O)O)CCC2)C(=O)N1CCOCC1` gave Pol kappa inh-1 -7.1%, POLI inh inconclusive, Pol beta inh inconclusive, FEN1 inhibitor 8.9%, Pol eta inh-1 20µM*, TDP1 block -18.5% and Pol eta inh-2 inconclusive.
Screening CC(C(=O)N(C)C1CCS(=O)(=O)C1)N1C(=O)/C(=C/c2ccco2)SC1=S (stereo not given) returned Pol kappa inh-1 inconclusive, POLI inh 31.6µM*, Pol beta inh inconclusive, FEN1 inhibitor inconclusive, Pol eta inh-1 22.4µM*, TDP1 block -15.8% and Pol eta inh-2 75.7*.
Cc1ccc(NC(=O)CCC(=O)c2ccc(Cl)s2)nc1 was read as Pol kappa inh-1 inconclusive, POLI inh inconclusive, FEN1 inhibitor -14.9%, Pol eta inh-1 39.8µM*, TDP1 block -13.0% and Pol kappa inh-2 inconclusive.
